Records with an inconclusive call do not appear. Activity calls are given as the source filed them. Rule for the calls, unless noted: active = hit-call score of the fitted dose curve at least 0.9, where 1 is the maximum; inactive = score below 0.9.
How the values were obtained:
[1] = read-out: Monocyte Chemoattractant Protein-1 (MCP1), CCL2 (gene 6347); experiment: BSK_LPS_MCP1: BioMAP Diversity Plus: LPS Assay for Monocyte Chemoattractant Protein-1 (MCP1) Biomarker Activity (AID 2283081); conditions: primary human HUVEC with PBMC; actives raise or lower the signal
How it was run: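 ELISA read-out of MCP-1 after 24 h chemical dosing of a human umbilical vein endothelial cell/peripheral blood mononuclear cell co-culture stimulated with LPS. Gain or loss of signal fitted relative to DMSO controls.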

[2] = BSK_LPS_PGE2: BioMAP Diversity Plus: LPS Assay for Prostaglandin E2 (PGE2) Biomarker Activity (AID 2283082); conditions: primary human HUVEC with PBMC; actives raise or lower the signal
How it was run: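 Endpoint derived from bidirectional curve fitting versus DMSO of ELISA-measured PGE2 in LPS-stimulated human primary vascular co-culture (HUVEC with PBMC) harvested at 24 h.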

[3] = read-out: Macrophage colony-stimulating factor (MCSF), CSF1 (gene 1435); experiment: BSK_LPS_MCSF: BioMAP Diversity Plus: LPS Assay for Macrophage colony-stimulating factor (MCSF) Biomarker Activity (AID 2283083); conditions: primary human HUVEC with PBMC; actives raise or lower the signal
How it was run: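 HUVEC + PBMC co-culture (human primary), 24 h post-dose; M-CSF by ELISA; gain/loss of signal fitted bidirectionally vs DMSO baseline.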

[4] = read-out: Tissue Factor, F3 (gene 2152); experiment: BSK_LPS_TissueFactor: BioMAP Diversity Plus: LPS Assay for Tissue Factor Biomarker Activity (AID 2283084); conditions: primary human HUVEC with PBMC; actives raise or lower the signal
How it was run: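 HUVEC/PBMC co-culture, LPS-activated; CD142 ELISA read 24 h post-dose; bidirectional curve fit vs DMSO negative control.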

[5] = read-out: Tumor necrosis factor (Homo sapiens) (UniProt P01375); experiment: BSK_LPS_TNFa: BioMAP Diversity Plus: LPS Assay for Tumour Necrosis Factor alpha (TNFa) Biomarker Activity (AID 2283085); conditions: primary human HUVEC with PBMC; actives raise or lower the signal
How it was run: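 Primary human vascular co-culture of HUVEC and PBMC; TNFa ELISA 24 h after treatment, analysed as increase or decrease relative to DMSO control.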

[6] = read-out: Vascular cell adhesion molecule 1 (VCAM1), VCAM1 (gene 7412); experiment: BSK_LPS_VCAM1: BioMAP Diversity Plus: LPS Assay for Vascular cell adhesion molecule 1 (VCAM1) Biomarker Activity (AID 2283086); conditions: primary human HUVEC with PBMC; actives raise or lower the signal
How it was run: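 Primary human vascular co-culture (umbilical vein endothelium plus PBMC) stimulated with LPS received chemical; 24 h later VCAM-1 was read by ELISA. Overt cytotoxicity was assessed by sulforhodamine B staining of parallel cultures at the same time point.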

CD38, CD38 (gene 952) = experiment: BSK_SAg_CD38: BioMAP Diversity Plus: SAg Assay for CD38 Biomarker Activity (AID 2283087); conditions: primary human HUVEC with PBMC; actives raise or lower the signal
How it was run: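 Fluorescence ELISA of cell-surface CD38 served as the read-out, with either increase or decrease fitted against DMSO controls. Cells were a human umbilical vein endothelium plus PBMC co-culture under SEB/TSST-1 stimulation, measured 24 h after dosing.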

CD40, CD40 (gene 958) = experiment: BSK_SAg_CD40: BioMAP Diversity Plus: SAg Assay for CD40 Biomarker Activity (AID 2283088); conditions: primary human HUVEC with PBMC; actives raise or lower the signal
How it was run: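 HUVEC/PBMC co-culture, 24 h post-dose; CD40 by ELISA, fluorescence intensity; bidirectional fit vs DMSO negative control.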

CD69, CD69 (gene 969) = experiment: BSK_SAg_CD69: BioMAP Diversity Plus: SAg Assay for CD69 Biomarker Activity (AID 2283089); conditions: primary human HUVEC with PBMC; actives raise or lower the signal
How it was run: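 HUVEC co-cultured with PBMC were dosed with chemical, and CD69 was measured by ELISA with fluorescence read-out 24 h later. Bidirectional curve fitting used DMSO as negative control and activity baseline.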

[7] = read-out: Monocyte Chemoattractant Protein-1 (MCP1), CCL2 (gene 6347); experiment: BSK_SAg_MCP1: BioMAP Diversity Plus: SAg Assay for Monocyte Chemoattractant Protein-1 (MCP1) Biomarker Activity (AID 2283090); conditions: primary human HUVEC with PBMC; actives raise or lower the signal
How it was run: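 MCP-1 levels in the endothelial–PBMC SAg co-culture were quantified by ELISA at 24 h post-dosing; both increases and decreases versus DMSO scored. Cytotoxicity monitored by SRB total protein in parallel cultures.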

[8] = read-out: E-selectin (Homo sapiens) (UniProt P16581); experiment: BSK_SAg_Eselectin: BioMAP Diversity Plus: SAg Assay for Eselectin Biomarker Activity (AID 2283091); conditions: primary human HUVEC with PBMC; actives raise or lower the signal
How it was run: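 E-selectin ELISA readout at 24 h post-dosing in human umbilical vein endothelial cell/PBMC co-culture; gain or loss of signal fitted relative to DMSO baseline.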

[9] = read-out: Monokine induced gamma interferon (MIG), CXCL9 (gene 4283); experiment: BSK_SAg_MIG: BioMAP Diversity Plus: SAg Assay for Monokine induced gamma interferon (MIG) Biomarker Activity (AID 2283092); conditions: primary human HUVEC with PBMC; actives raise or lower the signal
How it was run: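 HUVEC plus human PBMC co-culture, chemicals dosed and MIG (CXCL9) quantified by ELISA at 24 h. Bidirectional curve fitting against DMSO as negative control and baseline, so both gain and loss of signal count as activity.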

[10] = BSK_SAg_PBMCCytotoxicity: PBMC Cytotoxicity Assessment in the BioMAP Diversity Plus: SAg Assay (AID 2283093); conditions: primary human HUVEC with PBMC;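 note: PBMC viability measured as Alamar Blue reduction fluorescence at 546/580 nm; fitted both ways against DMSO so a hit may be loss or gain of signal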;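 for AC50: PBMC superantigen activated with SEB plus TSST-1 one hour after compound addition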
How it was run: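 Compound added to 75,000 PBMC/well for 1 h; SEB and TSST-1 then added at 20 ng/mL final each; 90 h incubation; Alamar Blue 6 h; read 546/580 nm ex/em. Activity fitted bidirectionally relative to DMSO baseline.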

[11] = read-out: Interleukin-8 (IL8), CXCL8 (gene 3576); experiment: BSK_SAg_IL8: BioMAP Diversity Plus: SAg Assay for Interleukin-8 (IL8) Biomarker Activity (AID 2283094); conditions: primary human HUVEC with PBMC; actives raise or lower the signal
How it was run: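 In this co-culture of human umbilical vein endothelium with peripheral blood mononuclear cells, IL-8 is assayed by ELISA at 24 h. DMSO serves as baseline for bidirectional curve fitting.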

[12] = BSK_SAg_Proliferation: Cell Proliferation Assessment in the BioMAP Diversity Plus: SAg Assay (AID 2283095); conditions: primary human HUVEC with PBMC;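 note: relative cell number as total protein by SRB absorbance in sub-confluent culture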
How it was run: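 Readout is SRB-stained protein (560 nm) in a primary human HUVEC and PBMC co-culture; sub-confluent cultures are read at 96 h. Activity is fitted bidirectionally using DMSO as baseline.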

[13] = BSK_SAg_SRB: Viability Assessment in the BioMAP Diversity Plus: SAg Assay (AID 2283096); conditions: primary human HUVEC with PBMC;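 note: cells read one day after compound addition; hits may be either gain or loss of signal compared with DMSO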
How it was run: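 Total protein by sulforhodamine B staining, 24 h after dosing, in HUVEC–PBMC co-culture; DMSO-referenced bidirectional fitting.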

[14] = target: human CYP1A1, CYP1A1 (gene 1543) (UniProt P04798); experiment: NVS_ADME_hCYP1A1: NovaScreen (NVS) CYP450-related Enzyme Activity (ADME) Assay for human CYP1A1 (AID 2283100; active = hit-call score of the fitted dose curve at least 0.9, where 1 is the maximum)
human CYP1A1, CYP1A1 (gene 1543), sequence (P04798 whole entry, looked up): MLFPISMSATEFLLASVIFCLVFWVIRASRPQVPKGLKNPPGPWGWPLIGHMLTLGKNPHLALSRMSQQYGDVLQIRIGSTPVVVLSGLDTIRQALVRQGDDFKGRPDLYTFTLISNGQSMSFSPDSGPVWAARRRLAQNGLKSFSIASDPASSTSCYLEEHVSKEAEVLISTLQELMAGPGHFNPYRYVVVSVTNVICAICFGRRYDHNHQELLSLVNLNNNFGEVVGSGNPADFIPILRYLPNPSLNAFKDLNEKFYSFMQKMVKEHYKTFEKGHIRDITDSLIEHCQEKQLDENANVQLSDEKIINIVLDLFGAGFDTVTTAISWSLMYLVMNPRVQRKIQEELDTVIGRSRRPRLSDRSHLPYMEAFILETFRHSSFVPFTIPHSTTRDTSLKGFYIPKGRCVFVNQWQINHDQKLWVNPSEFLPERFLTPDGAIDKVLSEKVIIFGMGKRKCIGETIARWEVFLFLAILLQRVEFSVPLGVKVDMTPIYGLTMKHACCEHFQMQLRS
How it was run: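 Read-out: fluorescence intensity from enzymatic turnover of substrate by recombinant CYP1A1, loss of signal indicating inhibition. Incubation 1 h post-dose. Primary single-point 10 uM in duplicate; actives rerun singly with top concentration 20 uM.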

[15] = target: human CYP2B6, CYP2B6 (gene 1555) (UniProt P20813); experiment: NVS_ADME_hCYP2B6: NovaScreen (NVS) CYP450-related Enzyme Activity (ADME) Assay for human CYP2B6 (AID 2283101; active = hit-call score of the fitted dose curve at least 0.9, where 1 is the maximum)
human CYP2B6, CYP2B6 (gene 1555), sequence (P20813 whole entry, looked up): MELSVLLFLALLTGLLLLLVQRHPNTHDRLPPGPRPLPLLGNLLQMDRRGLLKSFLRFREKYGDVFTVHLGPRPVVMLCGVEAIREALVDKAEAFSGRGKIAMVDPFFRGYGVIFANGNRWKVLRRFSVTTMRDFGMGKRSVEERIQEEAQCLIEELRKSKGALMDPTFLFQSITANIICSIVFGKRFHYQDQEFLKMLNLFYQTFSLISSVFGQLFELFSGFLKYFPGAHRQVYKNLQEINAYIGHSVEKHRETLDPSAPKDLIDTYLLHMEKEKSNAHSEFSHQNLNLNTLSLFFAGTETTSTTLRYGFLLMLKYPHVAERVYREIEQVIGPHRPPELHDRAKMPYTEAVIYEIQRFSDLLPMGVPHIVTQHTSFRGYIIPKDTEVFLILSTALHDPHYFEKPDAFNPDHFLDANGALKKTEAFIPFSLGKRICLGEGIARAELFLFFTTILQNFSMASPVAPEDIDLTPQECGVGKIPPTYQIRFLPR
How it was run: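 Recombinant human CYP2B6 with fluorogenic substrate, read by fluorescence intensity 1 h after dosing. Primary screen in duplicate at 10 uM, actives followed in concentration series; signal loss relative to acetonitrile control.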

Measured: AC50

E-selectin (Homo sapiens), sequence (P16581 whole entry, looked up): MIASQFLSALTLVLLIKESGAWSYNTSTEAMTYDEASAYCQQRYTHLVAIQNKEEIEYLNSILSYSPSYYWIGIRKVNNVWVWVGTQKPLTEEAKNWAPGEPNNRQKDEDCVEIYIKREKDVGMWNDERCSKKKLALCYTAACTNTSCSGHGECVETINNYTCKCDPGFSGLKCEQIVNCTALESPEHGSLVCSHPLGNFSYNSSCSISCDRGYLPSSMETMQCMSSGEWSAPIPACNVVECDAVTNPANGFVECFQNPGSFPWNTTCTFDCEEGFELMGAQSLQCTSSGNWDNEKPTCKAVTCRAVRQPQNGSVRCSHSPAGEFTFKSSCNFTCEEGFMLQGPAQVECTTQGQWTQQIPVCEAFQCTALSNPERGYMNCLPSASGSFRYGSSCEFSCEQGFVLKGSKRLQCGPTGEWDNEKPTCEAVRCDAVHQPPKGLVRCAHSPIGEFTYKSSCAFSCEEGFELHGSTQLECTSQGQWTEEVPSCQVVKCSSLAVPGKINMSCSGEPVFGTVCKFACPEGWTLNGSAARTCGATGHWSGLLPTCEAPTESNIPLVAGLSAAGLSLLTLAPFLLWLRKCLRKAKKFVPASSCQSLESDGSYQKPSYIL
Tumor necrosis factor (Homo sapiens), sequence (P01375 whole entry, looked up): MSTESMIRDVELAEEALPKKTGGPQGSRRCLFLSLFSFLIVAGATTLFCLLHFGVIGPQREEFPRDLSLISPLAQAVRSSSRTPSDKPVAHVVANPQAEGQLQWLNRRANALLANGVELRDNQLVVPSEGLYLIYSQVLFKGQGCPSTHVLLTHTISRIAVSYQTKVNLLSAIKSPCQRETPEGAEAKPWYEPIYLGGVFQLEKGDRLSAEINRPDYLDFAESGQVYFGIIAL

Cn1cnc2c1c(=O)[nH]c(=O)n2C
not listed: [14] | [15]
inactive: all other assays above

CC(=O)OCC(COC(C)=O)OC(C)=O
not listed: [15]
inactive: all other assays above

CC(COCC(C)OC(=O)c1ccccc1)OC(=O)c1ccccc1 (stereo not drawn)
not listed: [14]
inactive: all other assays above

CCCCCCCCCCCCCCOS(=O)(=O)O
active: CD38, CD38 (gene 952) 20 µM | [10] 34.2 µM
not listed: [14] | [15]
inactive: all other assays above

COC(=O)CCCC(=O)OC
not listed: [14] | [15]
inactive: all other assays above

O=C(NS(=O)(=O)/C=C/c1cccs1)c1ccc(F)cc1Br
active: CD40, CD40 (gene 958) 3.97 µM | [12] 3.54 µM
not listed: [14] | [15]
inactive: all other assays above

CCCCCCCC(=O)OC
not listed: [8] | [14] | [15]
inactive: all other assays above

CCCCOC(=O)CCCCC(=O)OCCCC
not listed: [12] | [14] | [15]
inactive: all other assays above

— PubChem BioAssay (EPA / NIEHS)
